Rows were chosen to be rich in hits. Some 1.3% of all compounds tested hit in one or more screens of this group.
TrxR1 substrate: rat thioredoxin reductase 1 substrate activity; O89049; purified TrxR1 substrate turnover, NADPH consumption readout; Potency, µM (series often up to 114 µM), for the others: top-dose activity change, negative = substrate turnover; 390,000 compounds, 0.01% hits; note: potency is the fitted concentration of half-maximal effect; nearly all actives have a fitted effect of over 50% in size
Target sequence (O89049 whole entry, looked up): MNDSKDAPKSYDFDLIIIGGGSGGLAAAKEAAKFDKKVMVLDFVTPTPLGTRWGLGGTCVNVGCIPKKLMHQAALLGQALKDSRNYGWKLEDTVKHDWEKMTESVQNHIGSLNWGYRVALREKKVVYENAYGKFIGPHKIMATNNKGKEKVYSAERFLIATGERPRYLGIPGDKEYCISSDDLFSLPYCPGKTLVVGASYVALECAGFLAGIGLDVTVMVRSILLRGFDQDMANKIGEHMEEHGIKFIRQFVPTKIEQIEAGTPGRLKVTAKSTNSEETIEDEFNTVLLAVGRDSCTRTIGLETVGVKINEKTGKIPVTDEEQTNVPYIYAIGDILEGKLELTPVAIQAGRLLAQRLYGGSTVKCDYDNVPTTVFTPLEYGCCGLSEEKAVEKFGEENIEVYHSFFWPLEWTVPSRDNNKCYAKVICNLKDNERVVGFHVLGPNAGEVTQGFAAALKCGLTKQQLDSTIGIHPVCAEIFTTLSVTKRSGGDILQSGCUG
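Rat TrxR1, dispensed at 90 nM, was prereduced with 400 uM NADPH (final) for 5 min at ~22 deg C, then incubated with compound 15 min before 400 uM selenite. A first-read NADPH fluorescence drop versus no-compound background flagged substrates.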
Giardia kill: kills Giardia lamblia | Giardia lamblia trophozoite viability | AID 540267 | activity change, % at 7.66 µM, hits read low | 340,000 compounds, 0.15% hits; in the data active = activity change below about -80%; inconclusive = between about -30% and that limit;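 note: parasites exposed to compound for two days anaerobically before the ATP read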
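Trophozoite viability was measured as ATP-dependent luminescence, read 15-30 min after reagent addition. Before that, parasites at 100 cells/well were exposed to compounds for 48 h, anaerobically, at 37 deg C.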
TrxR1 inh: blocks rat thioredoxin reductase 1; Potency, µM (titrated, usually from 114 µM), for inactives: at the highest dose activity change, negative = inhibition, hits mostly inhibitors; 390,000 compounds, 1% hits; recombinant rTrxR1, NADPH fluorescence consumption, selenite substrate; O89049; note: potency is the fitted concentration of half-maximal effect; nearly all actives have a fitted effect of over 65% in size
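Rat TrxR1 (90 nM in the dispensed reagent) was pre-reduced with 400 uM NADPH for 5 min at room temperature, then incubated with compound for 15 min. After 400 uM selenite was added, NADPH fluorescence (Ex 340/Em 450 nm) was followed for 8 min.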
GALK inhibitor: inhibitors of human galactokinase. P51570. Purified GALK, Kinase-Glo residual ATP luminescence. Potency, µM (top dose mostly 57.5 µM), inactives show top-dose activity change, negative = inhibition, actives largely listed as inhibitors. 270,000 compounds, 0.007% hits. AID 1868; note: potency is the fitted concentration of half-maximal effect
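GALK at 5 nM final was combined with compound, 35 uM ATP and 100 uM galactose in HEPES pH8.0 with MgCl2 and DTT. The reaction ran one hour at room temperature before luminescent ATP detection.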
Pin1 inh: blocks the human prolyl isomerase Pin1 | Potency, µM (highest dose often 115 µM), for inactives: top-dose activity, negative = inhibition, hits mostly inhibitors | 390,000 compounds, 0.009% hits | Pin1 FP peptide displacement, HiFluor488, 10 min; active = well fitted inhibition curve with a large enough effect in the polarisation, with a control signal flat, not every such curve was filed as active; inconclusive = small, poorly fitted or top-dose-only effect, or effect the other way, or a change in a side signal; inactive = no such curve, though single readings can be large or run the other way; the % refers to the polarisation; note: potency is the fitted concentration of half-maximal effect
Target sequence (Q13526 whole entry, looked up): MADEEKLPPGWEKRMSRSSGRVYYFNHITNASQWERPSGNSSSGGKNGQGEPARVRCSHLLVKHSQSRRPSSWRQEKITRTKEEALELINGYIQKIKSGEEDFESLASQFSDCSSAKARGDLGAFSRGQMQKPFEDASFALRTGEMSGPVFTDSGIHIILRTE
GCN5L2 inh: blocks human GCN5L2 histone acetyltransferase; Q92830; GCN5L2 HAT assay, ThioGlo1 CoA-SH fluorescence; Potency, µM (series often up to 58.9 µM), for inactives: top-dose activity change, negative = inhibition, most hits filed as inhibitors; 390,000 compounds, 0.21% hits; AID 504327; note: potency is the fitted concentration of half-maximal effect
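Preincubate 20nM GCN5L2 with compound 15 min, RT → add 50uM ThioGlo1 + 75uM H3(1-25) + 70uM acetyl-CoA → read fluorescence 0 and 20 min. Primary qHTS; fluorescent artifacts likely.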
* = called active by the depositor; ? = inconclusive; . = no result shown; [ ] = remark or other dose. Unless noted, calls come from the whole dose curve; as a rule, active = well fitted curve in the direction sought with a large enough effect; inconclusive = small, poorly fitted or top-dose-only effect, or another doubt; inactive = no such curve, though single readings can be large; an effect the other way counts as inactive or inconclusive. % is set by controls: 0 for no effect and ±100 for the full control effect.

SMILES	TrxR1 substrate	Giardia kill	TrxR1 inh	GALK inhibitor	Pin1 inh	GCN5L2 inh
Cc1ccc(-c2csc(NC(=O)c3cccc(C)c3)c2C(=O)O)cc1	1%[57.1 µM]	4	-7%[57.1 µM]	.	2%	.
N#Cc1nc(Nc2ccc(-c3ccccc3)cc2)nc(NC2CCCC2)n1	.	.	.	.	20%	.
COCCCNc1oc(COc2ccc(Cl)cc2Cl)nc1C#N	-9%	-5	25µM*	-2%	?	-9%
O=C1CCc2cc(S(=O)(=O)Nc3ccccc3-c3ccccc3)ccc2N1	.	.	.	.	3%	.
CCCCNC(=S)NCCCc1cnc[nH]1	.	.	.	.	0%	.
O=C(CSc1ncc(S(=O)(=O)c2ccc(Cl)cc2)c(=O)[nH]1)Nc1cccc(C(F)(F)F)c1	-1%	.	11%	.	?	-7%
CC1(C)[N+]([O-])=C2C(=[N+]([O-])C1(C)C)c1ccccc1/C2=N\O	-6%	-98*	-4%	2%	1%	-7%
COc1cc(/C=C2\C(C)=C(C#N)c3nc(N)c(C#N)c(C)c32)ccc1OCC(=O)O	10%	4	32µM*	-7%	2%	1%
O=C(NCc1ccco1)c1ccccc1NS(=O)(=O)c1ccc(Cl)s1	1%	-6	45µM*	-2%	-3%	3%
O=c1[nH]sc2ccccc12	-16%	-3	91%[57.1 µM]	11%	2%	8.9µM*
O=C(/C=C/c1cccc([N+](=O)[O-])c1)c1ccco1	-4%	?	18µM*	-1%	3%	?
Cn1c(=O)[nH]c(=O)c2c1nc([N+](=O)[O-])n2Cc1ccccc1	-4%	2	6.3µM*	7%	8%	-11%
O=C(O)COc1ccc2c(c1)O/C(=C\c1ccco1)C2=O	-1%	11	45µM*	.	?	-16%
CC(C)Cc1ccc(C(C)CC2=CCC(CN(C)C)C2=O)cc1 (stereo not given)	-1%	-15	45µM*	.	-1%	.
O=C1C(=Cc2ccc(Br)o2)C(=O)c2ccccc21	-13%	8	?	-4%	3µM*	?
Cc1ccc(/C=C/C(=O)Nc2cccnc2)o1	4%[57.1 µM]	-8	32µM*	4%	-2%	-18%
Cc1ccc2nc(N3CCC(C(=O)N4CCN(c5cccc(Cl)c5)CC4)CC3)[nH]c2c1	7%[57.1 µM]	.	28%[57.1 µM]	.	-3%	-22%
O=c1oc2ccccc2c(Cl)c1CN1CCCCC1	6%	-9	3.2µM*	-3%	4%	-1%
N#Cc1ccccc1NC(=S)NC(=O)c1cccs1	-7%	2	2.2µM*	12%	3%	-10%
O=C(CCl)N(c1ccccc1)c1ccccc1	9%[57.1 µM]	-21	?	-5%	5%	0%
Cc1c([N+](=O)[O-])cnc2ccccc12	1%	.	17%	.	.	.
O=[N+]([O-])c1c(Nc2ccccn2)cc(Cl)c2nonc12	-12%	29	1.3µM*	.	?	?
CCOc1ccc(NC(=O)c2nc(S(=O)(=O)Cc3ccccc3F)ncc2Cl)cc1	7%	-11	1.8µM*	.	?	-6%
COc1ccc(-n2c(=O)c(-c3ccccc3)nc3cnc(N4CCN(C)CC4)nc32)cc1	.	.	.	.	.	-8%
O=C1C=C(N2CCOCC2)c2ccccc2C1=O	25µM*	18	?	13µM*	-22%	-9%
SMILES	TrxR1 substrate	Giardia kill	TrxR1 inh	GALK inhibitor	Pin1 inh	GCN5L2 inh
COC(=O)C1=C(C)N(c2cccc3ccccc23)C(=O)C1	0%	-1	25µM*	0%	-1%	-16%
S=C(NCCCN(Cc1ccc(Cl)cc1)c1ccc(-c2ccccc2)cn1)NCCCN(Cc1ccc(Cl)cc1)c1ccc(-c2ccccc2)cn1	11%	-24	14%	.	25%	.
Oc1ccc(C2=NN(c3ccccc3)C(c3ccc(F)cc3)C2)cc1 (stereo not given)	317%	7	?	0%	?	-11%
O=c1c(Cl)c(Cl)cnn1Cc1ccccc1Cl	5%	4	20µM*	1%	2%	-16%
COc1cc(CN(C(=O)COc2ccc(C)c(C)c2)c2ccccn2)cc(OC)c1OC	-8%	.	18%	.	-11%	-15%
Cc1ccc(NC(=O)c2sc(-n3nc(C)c(CCC(C)C)c3C)nc2C)cc1C	10%	.	29%	.	-10%	-14%
O=C1C2C3C=CC(C3=C3CCCCC3)C2C(=O)N1c1ccccc1 (stereo not given)	4%	-2	20µM*	0%	4%	-1%
CN=c1scc(-c2ccccc2F)n1/N=C/c1ccc(O)c(O)c1O	3%[57.1 µM]	-103*	-22%[57.1 µM]	12%	?	?
CC(C)(C)/C(O)=C(/C#N)c1nc2ccccc2[nH]1	0%	-9	-2%	3%	8%	-5%[0.501 µM]
O=C(CC1C(=O)NCCN1Cc1cccc(Oc2ccccc2)c1)NCCc1ccccn1 (stereo not given)	-6%[57.1 µM]	3	-13%[57.1 µM]	-2%	?	-21%
Cc1cc(C)c(S(=O)(=O)ON2C(=O)c3ccccc3C2=O)cc1C	22%	5	3.5µM*	2%	-4%	-25%
C#CC(C)(C)NS(=O)(=O)c1cc(-c2nnc(Nc3ccc(C)cc3)c3ccccc23)ccc1C	4%	.	7%	.	13%	-17%
Cc1cc2[nH]c3c(=O)n(Cc4ccccc4F)ncc3c2s1	.	.	.	.	-3%	.
